Structures are written as SMILES. About 13,000 (27%) of roughly 48,000 compounds showed an effect of 50% or more. This is one part of the list.

These results are taken from ChEMBL document CHEMBL3988442, “University of Dundee, Small-Polar-MMV Screening Library” (2021).

This assay concerns Wolbachia pipientis. In words: Anti-Wolbachia Cell-Based Screen. Details: scale not given: in the data most compounds retested in dose-response had high values. Format: functional. Particulars: 5 µM.
As to `CCN(CC)c1ccc(C(=O)NCC2(C(N)=O)CCOCC2)cn1`, the “Percent Effect” value is -5.685%. Then `Cc1cc(C(=O)N2CCCCC2C)ccc1NCCCO` (configuration not stated), with 3.863%; and `CO[C@H]1C[C@@H](O)C12CCN(CCCOc1ccc(C(N)=O)cc1)CC2`, with 113.2%. Then `CCN1CCN(C(=O)C(C)SC)CC1` (configuration not stated), with -3.808%; and `O=C(N[C@H]1CN(c2nc(CO)cs2)C[C@@H]1C1CC1)C1CCCCC1`, with 92.34%. Then `Cc1noc(C)c1CC(=O)NCC(C(C)C)N1CCOCC1` (configuration not stated), with -3.487%; and `CCS(=O)(=O)N1CC[C@@H]2[C@H](CC1)N(Cc1cccnc1)CCS2(=O)=O.O=C(O)C(F)(F)F.O=C(O)C(F)(F)F`, with 110.8%. For `COC(=O)c1cccc(C(=O)NCc2ccc3c(c2)CCCN3C)c1`, the “Percent Effect” value was 93.26%.

Take `Cc1ccc2c(c1)CCC21CCN(C(=O)CO)CC1`: the “Percent Effect” value was -11.41%. In the case of `Cn1ccnc1CN1CCN(CC(O)c2cc(F)ccc2F)CC1` (configuration not stated) it was 92.89%.

On to `N#Cc1ccccc1N1CCC(Nc2nccnc2C#N)CC1`, for which the “Percent Effect” value is recorded as -4.6%. Consider `CCN1CCCC(c2c(-c3ccccc3)ncn2Cc2csc(N)n2)C1` (configuration not stated), for which the “Percent Effect” value is 4.265%. `CCn1cc(NC(=O)CN2CCC(Oc3ccccc3C)CC2)c(C)n1`: the “Percent Effect” value is recorded as 103.8%. `Cc1ccccc1CC(C)(C)NC(=O)CCOc1cccc(C(N)=O)c1`: the “Percent Effect” value is reported as -6.35%. Turning to `Cc1noc(C(C)N2CCN(CCC(=O)N3CCOCC3)CC2)n1` (configuration not stated), the “Percent Effect” value was determined as 136%. `O=C(Nc1cc(-c2ccccc2)on1)N1CC[C@H](O)C1`: the “Percent Effect” value is reported as -19.05%. As for `CC(C#N)CNC(=O)Nc1ccc(Br)cc1` (configuration not stated), the “Percent Effect” value stood at -11.38%. As for `Cc1ncc(CNCCO)c2cc(C(=O)c3ccc(Br)cc3)oc12.Cl`, the “Percent Effect” value is listed as 215.6%. In the case of `CSc1ncccc1C(=O)N(CCO)Cc1ccccc1` it was 110.2%; in that of `COC(=O)[C@@H]1C[C@@H](O)CN1Cc1ccn(-c2ccc(F)cc2)n1`, -13.47%. Regarding `Cc1n[nH]c(C)c1CNCC(O)c1ccc(F)c(F)c1` (configuration not stated), the “Percent Effect” value is listed as -7.93%.

As for `O=C(O)[C@@H]1CN(Cc2ccc3nsnc3c2)C[C@H]1c1ccncc1`, the “Percent Effect” value was 20.11%.

Regarding `COCC1(C(=O)N2CCC(c3nccn3CC3CC3)CC2)CCC1`, the “Percent Effect” value was 2.579%.

`CN1CCC2(CC1)CN(C(=O)c1cccc3cccnc13)CCN2C`: the “Percent Effect” value was determined as -18.03%. Then `CC(C)NC(=O)NCCCc1cc(N)n(-c2ccccc2)n1`, with -14.76%.

As for `COc1cccc(S(=O)(=O)NC(=O)CCC2CCCC2)c1`, the “Percent Effect” value stood at 93.05%.

Regarding `c1ccc2c(c1)CC(N1CCCC(NCc3ccc4nonc4c3)C1)C2` (configuration not stated), the “Percent Effect” value is given as 0.08784%. Then `CCOCCCNC(=O)Cc1cccs1`, with 73.09%. Consider `O=C(O)C(F)(F)F.O=C(c1cccnc1)N1CCc2ncnc(N3CCOCC3)c2CC1`, for which the “Percent Effect” value is on record as 3.769%. Turning to `CN1C(=O)[C@H]2CC[C@@H]1CN(C(=O)c1csc(Cc3ccccc3)n1)C2`, the “Percent Effect” value is reported as -11.33%.

On to `Brc1cccc(C2(CNCc3cc[nH]c3)CCOCC2)c1`, for which the “Percent Effect” value is listed as -10.11%. `CO[C@H]1COCCN(C(=O)c2cc(C)oc2C(F)(F)F)C1`: the “Percent Effect” value was -0.5452%. Then `Cc1nn(C)c(N2CCOCC2)c1CNC1CCN(C(C)(C)C)CC1`, with -15.17%; and `CN(C)c1cccc(C(=O)N2CCCc3cc(OC(F)(F)F)ccc32)c1`, with 5.74%; and `COCCN1CCN(Cc2cccc(C(N)=O)c2)CC1C` (configuration not stated), with 5.406%.

Turning to `Fc1ccccc1Cc1noc(CN2CCCC(CN3CCCC3)C2)n1` (configuration not stated), the “Percent Effect” value was -1.357%. In the case of `COCC(=O)NCc1ccc(-c2ccccc2C(=O)O)cn1` it was 123.3614%; in that of `Cc1ncncc1C(=O)N1CCCC(Cc2nccs2)C1` (configuration not stated), 112.8%. For `CC(=O)NCCCc1ncnn1-c1cccc(Cl)c1`, the “Percent Effect” value is -6.102%.

`COc1ccc(-c2ccc(C(=O)NS(C)(=O)=O)c(F)c2)c(F)c1`: the “Percent Effect” value is listed as 2.644%.

As for `CCOc1ccc(Oc2cc(CN)ccn2)cc1`, the “Percent Effect” value was 101.1%. In the case of `CC(C(=O)NCCOc1ccc2c(c1)OCO2)n1cncn1` (configuration not stated) it was 5.572%. In the case of `CC(C)(C)c1nccc(N2CCN(C3CCS(=O)(=O)C3)CC2)n1` (configuration not stated) it was -14.65%. `Cc1cccc2c1nc1n2[C@@H](CNC(=O)c2cnccn2)COC1`: the “Percent Effect” value worked out at -0.5308%. Then `CS(=O)(=O)c1ccc(NCc2ccc(F)cc2)cn1`, with -13.54%.

As for `CCCn1c(C)c(CC(=O)N(C)CCOC)c2c1CC(C)(C)CC2=O`, the “Percent Effect” value is given as -2.271%. Then `COc1ccc(NC(=O)CSC(F)(F)F)cn1`, with 1.311%; and `COCCNC(=O)Cn1cc(OCc2ccccc2)c(=O)cc1CO`, with 143.5%. In the case of `CNC(=O)c1cc2c(nc1NCC(C)C)CCN(CCOC)CC2.O=C(O)C(F)(F)F.O=C(O)C(F)(F)F` it was 1.626%. For the molecule `N#Cc1cccc(N2CCC(c3nccn3Cc3cscn3)CC2)n1`, the “Percent Effect” value was 19.37%. With `COc1cccc(-c2ncc3c(n2)N(C)CCN(CCN(C)C)C3=O)c1`, the “Percent Effect” value is reported as 82.33%. For `Cc1cccc(CNC(=O)c2cccnc2N)c1`, the “Percent Effect” value is 165.4%.

Turning to `CCOCC1CN(CC2CC2)Cc2cnn(C)c21` (configuration not stated), the “Percent Effect” value was -17.33%.

With `Cc1oc(-c2ccsc2)nc1CNCCn1cccn1`, the “Percent Effect” value came to -19.09%.

On to `CCc1cc(N2CCC(NCCSc3nnnn3C)CC2)nc(C)n1`, for which the “Percent Effect” value is 4.673%. Then `CCc1nc(CN2CCCN(C(=O)c3occc3C)CC2)cs1`, with 10.15%. Then `Cl.Fc1cccc(F)c1Cn1c(C2CCNCC2)cc2cccnc21`, with 115.5%; and `O=C(CCc1ccco1)Nc1ccc(Br)cn1`, with -1.221%.

Take `Cn1cc(CN2CCC3(CCC(C(=O)NCC4CC4)C3)CC2)cn1.O=C(O)C(F)(F)F` (configuration not stated): the “Percent Effect” value is 38.61%. As to `c1cnn(C2CN(c3nc(-c4ccncc4)nc4c3CCC4)C2)c1`, the “Percent Effect” value was -0.2642%. In the case of `CCOCC(=O)Nc1ccc(-n2ccc(C(N)=O)n2)cc1` it was 5.23%; in that of `CCc1cc(N[C@@H](CC(C)C)C(N)=O)n2nc(C)c(C)c2n1`, 1.157%; in that of `Cc1ccc(OC2(C(=O)O)CCN(C(=O)c3ccsc3)CC2)cn1`, -3.963%. Turning to `O=C1c2cccnc2OC(CN2CCOCC2)CN1CC1CC1` (configuration not stated), the “Percent Effect” value was found to be 142%. On to `CC(C)S(=O)(=O)N1CCCC(c2nccn2Cc2cccnc2)C1` (configuration not stated), for which the “Percent Effect” value came to -1.301%. In the case of `O=C(O)C(F)(F)F.O=C(O)c1c(NC2CCC2)ncc2c1CCN(C1CCOC1)C2` (configuration not stated) it was -12.61%; in that of `Cc1noc(C)c1CC(=O)Nc1ccn(CC(N)=O)n1`, 108.2%; in that of `COCCn1c2c(ccc1=O)CC(N)CC2` (configuration not stated), -4.933%.

On to `Cc1ccc(-c2ncc(C(=O)NCCS(N)(=O)=O)s2)c(C)c1`, for which the “Percent Effect” value came out at -6.964%. In the case of `Cc1ccc(C)c(S(=O)(=O)NC(=O)COc2cccc(C#N)c2)c1` it was 12.25%; in that of `COc1ccc(N(C(=O)c2ccccn2)C(C)C)cc1F`, 1.663%. Then `CCCc1nnc(N2CCC(N3CCCC3)CC2)o1`, with 13.58%; and `c1cc(-c2noc(-c3cc(C4CC4)[nH]n3)n2)cc(N2CCCCC2)n1`, with -19.77%. Then `Cc1nc(C(=O)N(Cc2c(C)nn(C)c2C)C(C)C)cs1`, with 0.2586%; and `CC(C)NC(=O)c1ccc2nnc(C3CN(C)CCN3C)n2c1.O=C(O)C(F)(F)F.O=C(O)C(F)(F)F` (configuration not stated), with -4.33%.

On to `Cc1nc(CN(C)C2CCN(Cc3sc(C)nc3C)C2)no1` (configuration not stated), for which the “Percent Effect” value is -5.233%.

`Cn1cnnc1S(=O)(=O)Cc1cc(Cl)c2c(c1)OCCO2`: the “Percent Effect” value is -9.232%. On to `Cc1cccc(C)c1OC1CN(C(=O)C2CCN(C(=O)N(C)C)CC2)C1`, for which the “Percent Effect” value is listed as -8.295%. In the case of `CCn1ncnc1C(C)NC(=O)C1CCN(C2CCCCC2)CC1` (configuration not stated), the “Percent Effect” value is reported as -9.983%.

In the case of `O=C(NCC1CCOCC1)[C@@H]1C[C@@H]2[C@@H](CCN2Cc2ccoc2)O1`, the “Percent Effect” value is on record as 102.5%. For `O=C(NCc1cccc(N2CC=CC2)c1)NCC(F)(F)F`, the “Percent Effect” value was 2.139%. Turning to `Cc1ccccc1NS(=O)(=O)c1ccc(C(=O)O)cc1F`, the “Percent Effect” value was 0.9629%. Regarding `O=C(CC1CC1)N1Cc2nccn2CC(CN2CCCC2)C1` (configuration not stated), the “Percent Effect” value is listed as -4.92%.

In the case of `CC(C)c1nnc2n1CCN(C(=O)c1ccc(OCC3CC3)cc1)C2`, the “Percent Effect” value is 5.374%. In the case of `CN(C)S(=O)(=O)c1ccc(-c2nc(C#N)c(NC3CCCCC3)o2)o1` it was 126.8%; in that of `CCOC[C@H]1CC[C@H]2[C@H](CCN2C(=O)c2ccncc2F)O1.O=C(O)C(F)(F)F`, 0.195%; in that of `CCOC(=O)c1ccc(CNC(=O)c2ccc(Cl)cn2)o1`, -5.208%. Then `CNC(=O)c1cccc(C2CNCCN2C(C)=O)c1` (configuration not stated), with -19.14%; and `CNC(=O)c1cccnc1NCCOc1ccccc1`, with 11.05%.

On to `Cc1nc(N)cc(NCc2csc(N(C)C)n2)n1`, for which the “Percent Effect” value is reported as -17.8%. Then `Cc1csc(C(Cc2ccsc2)NC(=O)CN(C)Cc2cccnc2)n1.Cl` (configuration not stated), with 118.2%; and `Cn1ccnc1C(=O)N[C@@H]1CN(CC2CCOCC2)[C@@H]2CCCO[C@@H]21.O=C(O)C(F)(F)F`, with 97.93%.

With `CN(Cc1nc(CS(C)(=O)=O)no1)c1ccccc1`, the “Percent Effect” value was 1.355%.

On to `CO[C@H]1C[C@@H]2CN(C(=O)c3cccc4c3OCCO4)C[C@@H]2C1`, for which the “Percent Effect” value is reported as 78.24%. Then `CC(C)c1ccc(C(C)NC(=O)N2CCC(n3cncn3)CC2)cc1` (configuration not stated), with -4.399%; and `Cc1ccsc1CNc1ccc(C(=O)N2CCNC(=O)C2)cn1`, with -3.195%; and `CC(OCC(F)(F)F)C(=O)N1CCCCC1` (configuration not stated), with -2.646%.
